# Reference: PubChem BioAssay (NCI)
# This is part of a sample that, as a whole, favours compounds with a hit. Of some 83,000 tested, about 20% had one in any assay.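 For each line, cells grew in 96-well plates with the test compound present at a single concentration for 48 hours.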 A number with no mark means an inactive call. Calls of active or inactive are those of the source. The calls were made as follows: active = growth percent below 10; inactive = the rest.
# Test system: MDA-MB-468 breast
# Assay: NCI-60 one-dose screen, 48 h (100 = growth as untreated, 0 = no growth, -100 = all killed)
# Conditions: 10 µM unless noted
row,SMILES,growth
1,Cc1c(Cc2ccccc2)c(=O)oc2c(C)c(OCc3n[nH]c(=S)o3)ccc12,77.7%
2,COc1cc(-c2csc(NC(=O)Nc3cccc(C(F)(F)F)c3)n2)cc(OC)c1OC,19.3%
3,COc1ccc(NS(=O)(=O)c2ccc(-c3cnc(C4CC4)o3)cc2)cc1Cl,9.75% (active)
4,CC1(C)CC[C@]2(CO)CC[C@]3(C)[C@](O)([C@H](O)C[C@@H]4[C@@]5(C)CCCNC(C)(C)[C@@H]5CC[C@]43C)[C@@H]2C1,81.3%
5,COc1ccc(/C=C(\C#N)n2nnc3cc(F)c(F)cc32)cc1,8.69% (active)
6,CCCCn1c(C)nc2cc(Nc3nc(N4CCCCC4)nc4nc[nH]c34)ccc21,36.1%
7,COC1OC(C(O)C(O)CO)C(O)C(O)C1O (stereo not drawn),101%
8,CS(=O)(=O)Nc1cc(-c2cc3ncc(C#N)c(Nc4ccc(Oc5ccccc5)c(Cl)c4)c3s2)cnc1Cl,43.3%
9,CCCCC/C(C)=N\NC(N)=S,-6.78% (active)
10,C=C(C)C(=O)O[C@H]1C[C@@]2(C)OC(=CC2=O)[C@H](C)[C@H](O)[C@H]2OC(=O)C(=C)[C@@H]21,24.7%
11,COc1ccccc1/C=C(/C(=O)c1ccccc1)c1ccccc1,101%
12,C1C[S+]2CC[S+]1CC2,101%
13,NC(Cc1ccc(O)cc1)C(=O)N/N=C/c1ccccc1O (stereo not drawn),108%
14,Clc1ccccc1CNc1c2ccccc2nc2ccccc12,-27.9% (active)
15,Nc1nc(N)c(NC(=O)CNc2ccc(C(=O)O)cc2)c(N)n1,98.6%
16,Cn1c(=O)c2c(ncn2CC(=O)Nc2ccc(S(N)(=O)=O)cc2)n(C)c1=O,102%
17,COc1cc(C2C=C(C)N=C3SC(C)=NN32)cc(OC)c1OC (stereo not drawn),106%
18,Nc1n[nH]c2cccc(C#Cc3cccc(NC(=O)c4cccc(C(F)(F)F)c4)c3)c12,79.3%
19,S=c1[nH]nc(Cn2c3ccccc3c3ccncc32)o1,115%

row,SMILES,growth
1,CN1C(=O)/C(=C/c2ccc(C(=O)Nc3ncc(Cc4ccccc4Cl)s3)cc2)SC1=S,40.3%
2,COc1cc(-c2nc(-c3ccccc3)[nH]c2-c2ccnc(NCCCNS(=O)(=O)c3cccc(F)c3)n2)ccc1F,85.1%
3,Cc1ccc(-c2nc3nc(-c4ccccc4)nc(N4CCCNCC4)c3o2)cc1,-67.5% (active)
4,CCc1nn2c(-c3ccccc3)c(-c3cc(OC)c(OC)c(OC)c3)nc2s1,66%
5,CCn1c(-c2nonc2N)nc2c(C#CC(C)(C)O)ncc(OC[C@H]3CCCNC3)c21,31.5%
6,COc1cc2nc(Cl)nc(Nc3ccc(S(=O)(=O)Nc4nccs4)cc3)c2cc1OC,102%
7,CCn1c(Cc2ccccc2Nc2c(Cl)cccc2Cl)nnc1SCC(=O)Nc1cccc(OC)c1,75%
8,Cc1ccc(-c2nc(N3CCN(C(=O)Nc4ccc(Cl)c(C(F)(F)F)c4)CC3)c3ccccc3n2)cc1,77.2%
9,CC[N+](CC)(CCOCCOCC[N+](CC)(CC)Cc1ccc([N+](=O)[O-])cc1)Cc1ccc([N+](=O)[O-])cc1,97.9%
10,O=C(Nc1cccc2c1C(=O)c1cccc(Nc3cccc4c3C(=O)c3cccc(NC(=O)c5ccccc5)c3C4=O)c1C2=O)c1ccccc1,126%
11,O=C(Nc1nc2ccc(C(=O)N3CCN(c4ccc(Cl)c(Cl)c4)CC3)cc2s1)c1ccc(NCCc2ccccc2)c([N+](=O)[O-])c1,88.6%
12,Cc1nc2sccn2c1-c1csc(Nc2cccc(Cl)c2C)n1,-13% (active)
13,N=C(N)c1ccc(-c2ccc(-c3ccc4ccccc4c3)s2)cc1,101%
14,O=c1[nH]c2ccccc2cc1-c1nc2ccncc2[nH]1,75%
15,Nc1cccc(NC(=O)C(=O)Nc2cccc(N)c2)c1,117%
16,C=CC(=O)N[C@@H](Cc1ccc(-c2cc(Cl)cc(Cl)c2)cc1)[C@@H](O)[C@H](O)C(=O)O,101%
17,CC1=C[C@H]2c3c(c(O)c(O)c4oc(-c5ccccc5)cc(=O)c34)[C@H](c3cc(O)c(O)c4oc(-c5ccccc5)cc(=O)c34)[C@H]2C(C)(C)C1,14.2%
18,COc1ccc(-c2nc(-c3nc4ccc(Cl)cc4[nH]3)c3ccccn23)cc1,61.5%
19,C/C(=N\NC(N)=S)C(C)(C)O,26.2%
